Screening results (PubChem BioAssay)
Compounds with a hit are over-represented: about 0.7% of the library has one in this group of screens.
Mtb hypoxia inh: inhibitors of hypoxia-regulated fluorescent reporter in Mycobacterium tuberculosis; M. tuberculosis hypoxia-regulated fluorescent reporter, fluorescence; fluorescence inhibition, % (concentration not given with the values); 300,000 tested, 0.1% active; AID 1159583; in the data active means fluorescence inhibition mostly above about 23%, no sharp cut-off; inactive means mostly below about 17%
VHR inh abs: DUSP3 (human) phosphatase inhibition; recombinant VHR phosphatase, pNPP absorbance; inhibition, % at 13.3 µM; 290,000 tested, 0.52% active; AID 1654; in the data active means inhibition above about 50%
Target sequence (P51452 whole entry, looked up): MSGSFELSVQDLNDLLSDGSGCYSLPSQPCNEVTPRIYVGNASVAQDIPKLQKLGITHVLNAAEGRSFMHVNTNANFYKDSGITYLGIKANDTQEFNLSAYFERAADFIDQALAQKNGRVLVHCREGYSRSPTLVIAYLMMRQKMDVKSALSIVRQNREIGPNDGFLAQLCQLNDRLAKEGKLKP
Mtb BioA inh: blocks M. tuberculosis BioA enzyme activity. purified M. tuberculosis BioA enzyme, plate reader. inhibition, % at 9.99 µM. 360,000 tested, 0.096% active. AID 602481; in the data active means inhibition above about 40%
3CLpro inhibitor: SARS-CoV 3CLpro protease inhibition; AID 1706; recombinant SARS-CoV 3CLpro, quenched FRET peptide cleavage; 290,000 tested, 0.14% active; inhibition, % at 6 µM; in the data active means inhibition above about 12%
FadD28 binding: blocks FadD28 binding to the bisubstrate probe | fluorescence polarization | inhibition, % at 12.5 µM | 360,000 tested, 0.22% active | AID 588549; in the data active means inhibition above about 8.5%, passing the limit was not always enough
Of the large screens only hits and unclear results are named; the others gave an inactive call.

Cc1cc(=O)[nH]c(N2CCCNCC2)n1	VHR inh abs 54
O=C(NCCN1CCOCC1)c1cc([N+](=O)[O-])ccc1Cl	VHR inh abs 50
COCCCn1c(SCc2ccc(OC)cc2)nc2cc(OC)c(OC)cc2c1=N	FadD28 binding 21
Cc1[nH]nc(SCC(=O)NC2CCCCC2)c1[N+](=O)[O-]	VHR inh abs 54.4 (no result: Mtb BioA inh)
Cc1cc(O)c(NC(=O)c2cc([N+](=O)[O-])ccc2Cl)cc1C	none
CCC(/C=C1\Sc2ccc(OC)cc2N1CC)=C\c1sc2ccc(OC)cc2[n+]1CCCS(=O)(=O)[O-]	Mtb hypoxia inh 68
O=Cc1c(Cl)nc2ccccn2c1=O	none (no result: Mtb BioA inh)
CC=C(C)C(=O)OC(C(O)c1cc2ccc(=O)oc2cc1OC)C(C)(C)OC1OC(CO)C(O)C(O)C1O (centres undefined)	none (no result: VHR inh abs, Mtb BioA inh, 3CLpro inhibitor, FadD28 binding)
COc1ccc(C(=O)Nc2ccnn2C2CCN(C3CCC3)CC2)cc1	VHR inh abs 52
CCOc1ccc(CCNC(=O)c2cc([N+](=O)[O-])ccc2N2CCOCC2)cc1OCC	VHR inh abs 50
CCOc1ccc(CCNC(=O)c2ccc3c(=O)[nH]c4c(C(=O)NC(C)C)sc(=S)n4c3c2)cc1	FadD28 binding 21.3 (not shown: Mtb hypoxia inh)
O=C(CCl)Nc1cccc2ncccc12	none
CCCc1cc(=O)oc2cc(OCC(=O)NCc3cccs3)ccc12	none
NC(=O)CSc1nnc(CNc2ccc(F)cc2)n1CC1CCCO1 (centres undefined)	none
Cn1c(=O)n(N=Cc2ccccc2)c2ccccc21	none (no result: VHR inh abs, Mtb BioA inh, 3CLpro inhibitor, FadD28 binding)
Cc1ccc(O)c(NC(=O)c2cc([N+](=O)[O-])ccc2Cl)c1	VHR inh abs 51.7 (no result: Mtb BioA inh)
CC(C)(C)c1ccc(C(=O)Nc2sc3c(c2C(=O)O)CCC3)cc1	FadD28 binding 14 (no result: Mtb BioA inh)
O=C(Oc1ccc(OC(=O)c2ccncc2)cc1)c1ccncc1	Mtb hypoxia inh 37 (no result: VHR inh abs, 3CLpro inhibitor)
O=C(Nc1ccc(N2CCOCC2)cc1)c1cccc(-n2cnnc2)c1	VHR inh abs 53.4
O=C(CN1C(=O)C2C3C=CC(C4CC34)C2C1=O)Nc1cccc2ncccc12 (centres undefined)	VHR inh abs 53 (no result: Mtb BioA inh)
Cc1cccn2c(=O)c3cc(C(=O)NCc4ccccc4)c(=N)n(CCCN4CCOCC4)c3nc12	none (no result: VHR inh abs, 3CLpro inhibitor)
C#CCNC(=O)C1=CC(C(C)(C)C)CC(OCCCCO)O1 (centres undefined)	none (no result: VHR inh abs, Mtb BioA inh, 3CLpro inhibitor, FadD28 binding)
COc1ccccc1N1CCN(N=C/C=C/c2ccccc2[N+](=O)[O-])CC1	none (no result: VHR inh abs, Mtb BioA inh, 3CLpro inhibitor, FadD28 binding)
CN(C)C(CNc1ccc(S(C)(=O)=O)cc1[N+](=O)[O-])c1ccccc1 (centres undefined)	none
O=C(NCC1CCCO1)c1sc(=S)n2c1[nH]c(=O)c1ccc(C(=O)N3CCCCC3)cc12 (centres undefined)	Mtb hypoxia inh 35.2, FadD28 binding 10.0
COc1ccc2cc(C(C)=NNC(=O)c3cc(-c4cccnc4)nc4ccccc34)ccc2c1	none (no result: VHR inh abs, Mtb BioA inh, 3CLpro inhibitor, FadD28 binding)
O=C(/C=C/c1ccccc1)N(Cc1cccc(Cl)c1)C1CCS(=O)(=O)C1 (centres undefined)	none (no result: Mtb BioA inh)
CCOc1ccc(NS(=O)(=O)c2ccc(Cl)c(N=Nc3c(O)[nH]c(=S)[nH]c3=O)c2)cc1Br	FadD28 binding 15 (no result: Mtb hypoxia inh, VHR inh abs, 3CLpro inhibitor)
Cc1ccc(S(=O)(=O)N2C(c3ccc(C(C)C)cc3)CC=C(C(=O)O)C2c2ccc(F)cc2)cc1 (centres undefined)	none (no result: VHR inh abs, Mtb BioA inh, 3CLpro inhibitor, FadD28 binding)
Cc1cccn2c(=O)c3cc(C(=O)NCCN4CCOCC4)c(=N)n(CCCN4CCOCC4)c3nc12	VHR inh abs 55
COc1cccc2c1C1CN(CCCCn3c(=O)[nH]c4c(sc5ncc(-c6ccccc6)nc54)c3=O)CC1CO2 (centres undefined)	none (no result: VHR inh abs, Mtb BioA inh, 3CLpro inhibitor, FadD28 binding)
Cc1ccc2occ(C=NNC(=O)c3ccccc3O)c(=O)c2c1	none (no result: VHR inh abs, Mtb BioA inh, 3CLpro inhibitor, FadD28 binding)
CC(C)N1CC(C(=O)Nc2cccc([N+](=O)[O-])c2)CC1=O (centres undefined)	VHR inh abs 56
O=C(NN=C/C=C\c1ccccc1[N+](=O)[O-])c1cc(-c2ccccc2)nc2ccccc12	none (no result: VHR inh abs, Mtb BioA inh, 3CLpro inhibitor, FadD28 binding)
CCCc1cc(=O)oc2cc(OCC(=O)NCC(O)c3ccccc3)ccc12 (centres undefined)	VHR inh abs 53
O=C(NCCN1CCOCC1)c1ccc([N+](=O)[O-])cc1[N+](=O)[O-]	none (no result: Mtb hypoxia inh)
O=C(Nc1ccc(N2CCOCC2)c(Cl)c1)c1cccc(-n2cnnc2)c1	none
CC1(C)CCC[C@@]2(C)CC=C(C(=O)O)[C@@H]3C[C@]312	FadD28 binding 9.1 (no result: Mtb hypoxia inh, VHR inh abs, 3CLpro inhibitor)
COc1cc(/C=N/NC(=O)CCC(=O)Nc2ccc(C)cc2)ccc1O	VHR inh abs 52 (no result: Mtb hypoxia inh, Mtb BioA inh)
COC(=O)c1cc(OC)c(OC)cc1N=CC1=C(O)CC(C)(C)CC1=O	VHR inh abs 55 (no result: Mtb hypoxia inh)
COc1cccc(N2CCN(CC(=O)Nc3ccccc3C(=O)NCc3ccccc3)CC2)c1	none (no result: VHR inh abs, 3CLpro inhibitor)
